IMPase Li cell: cell-permeable IMPase inhibitors with lithium potentiation; CHO-M1 cells, IP1 TR-FRET (IP-One), carbachol + lithium; Potency, µM (titrated, usually from 59.4 µM), for inactives: top-dose activity, negative = IMPase inhibition, actives largely listed as inhibitors; actives 0.35% (n = 210,000); AID 1457;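 further: IP1 builds up when IMPase is blocked and the TR-FRET signal falls; plate controls were basal vehicle for no effect and high inhibitor control for full effect; nearly all actives have a fitted effect of over 50% in size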
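CHO cells stably expressing M1 receptor (2000/well) were cultured 16–30 h, then exposed to compounds with a small lithium addition for 30 min at 37C. IP1 was measured by TR-FRET competition; AC50 from Hill fits.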
NPSR antag: neuropeptide S receptor (human) antagonism, cAMP. Q6W5P4. CHO-NPSR cells, cAMP TR-FRET, antagonist mode. Potency, µM (series often up to 38.3 µM), for the others: top-dose activity change, negative = inhibition, actives largely listed as inhibitors. actives 1% (n = 220,000). AID 1461; further: nearly all actives have a fitted effect of over 50% in size
Target sequence (Q6W5P4 whole entry, looked up): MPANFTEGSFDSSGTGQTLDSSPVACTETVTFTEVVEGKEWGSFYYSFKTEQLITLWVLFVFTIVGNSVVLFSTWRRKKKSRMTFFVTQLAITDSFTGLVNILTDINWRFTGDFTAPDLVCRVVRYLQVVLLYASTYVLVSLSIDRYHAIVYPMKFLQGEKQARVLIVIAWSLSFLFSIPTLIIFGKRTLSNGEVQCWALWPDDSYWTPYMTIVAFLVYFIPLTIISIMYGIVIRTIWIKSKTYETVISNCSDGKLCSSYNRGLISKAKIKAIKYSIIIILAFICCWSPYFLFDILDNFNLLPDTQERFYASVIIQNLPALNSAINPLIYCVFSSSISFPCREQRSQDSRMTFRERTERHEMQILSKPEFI
ERK EGF inh: inhibitors of EGF-stimulated ERK signaling pathway; HEK293-V1b, EGF-stimulated phospho-ERK AlphaScreen; Potency, µM (top dose mostly 11.5 µM), without a hit: at the highest dose activity change, negative = inhibition, most hits filed as inhibitors; actives 0.41% (n = 130,000);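 further: plate controls were stimulated vehicle wells for no effect and unstimulated vehicle basal for full effect; nearly all actives have a fitted effect of over 55% in size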
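EGF-stimulated (25 nM, 5 min) phospho-ERK in HEK293 cells stably expressing V1b, cells pretreated 30 min with compound at 37C. Homogeneous AlphaScreen read on lysates.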
KinaseGlo FLuc: counter-screen: inhibitors of Kinase-Glo firefly luciferase; actives 0.28% (n = 200,000); Kinase-Glo luciferase, ATP luminescence, 8 min; AID 1379; Q27757; Potency, µM (doses to about 38.3 µM), for inactives: at the highest dose activity change, negative = inhibition, actives largely listed as inhibitors; further: nearly all actives have a fitted effect of over 60% in size
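Substrate mix (final 50 mM imidazole pH 7.2, 50 mM KCl, 7 mM MgCl2, 10 uM ATP, 0.01% Tween 20, 0.05% BSA) plus pin-tool compound, then Kinase-Glo detection mix; 8 min ambient, luminescence read.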
* = called active by the depositor; ! = not confirmed by another sample; [ ] = dose if it differs, or a comment. Compounds with a hit are over-represented: about 1.1% of the library has one in this group of screens. The call rests on the fitted dose curve; in most records, active means well fitted curve in the direction sought with a large enough effect; inconclusive means small, poorly fitted or top-dose-only effect, or another doubt; inactive means no such curve, though single readings can be large; an effect the other way counts as inactive or inconclusive. Unless noted, on the % scale 0 is the no-effect control and ±100 the full control effect; potency means the concentration at half of the fitted maximal effect.

How did N#Cc1cc(C#N)c(N2CCN(c3ccccn3)CC2)nc1N do in these assays?
IMPase Li cell: 28.2µM*; NPSR antag: -5.8%[46.1 µM]; KinaseGlo FLuc: -4.0%

How did O=C(CN1CCN(c2ccc(F)cc2)CC1)Nc1nnc(-c2ccccc2)s1 do in these assays?
IMPase Li cell: 11.2µM*; NPSR antag: 9.7%[46.1 µM]; KinaseGlo FLuc: 0.2%

What do the screens show for `O=C(Nc1ccc(F)cc1)Nc1ccc(N2CCCC2)c(S(=O)(=O)Nc2ccccc2Cl)c1`?
IMPase Li cell: 13.6%; NPSR antag: 10µM*; ERK EGF inh: -4.8%; KinaseGlo FLuc: -1.7%

Results for O=c1c(-c2cc(F)cc(F)c2)nc2cnc(N3CCOCC3)nc2n1Cc1ccc(F)cc1 ?
IMPase Li cell: -1.0%

Results for CCOC(=O)c1ccc(Cl)c(NC(=O)c2ccc(-c3ccccc3)cc2)c1 ?
IMPase Li cell: -11.0%[38.3 µM]; NPSR antag: 27.3%[46.1 µM]; KinaseGlo FLuc: -2.3%

What do the screens show for `Cc1ccc2c(c1)c(C)c(C)n2CC(O)CN1CCOCC1` (centres undefined)?
IMPase Li cell: 7.1%; NPSR antag: 1.4%; ERK EGF inh: -2.4%; KinaseGlo FLuc: 1.2%

What do the screens show for `O=C(c1cc(C(F)(F)F)cc(C(F)(F)F)c1)N1CCC2(CC1)CCN(c1ccncc1)CC2`?
IMPase Li cell: 17.4%; ERK EGF inh: -3.6%; KinaseGlo FLuc: -2.1%

How did O=C1/C(=C/c2ccc(O)c(O)c2)SC(=S)N1Nc1ccccc1 do in these assays?
IMPase Li cell: 42.8%; NPSR antag: -54.1%; ERK EGF inh: 12.6µM*

Results for O=[N+]([O-])c1ccc(Nc2nc(Cl)nc(NCCO)n2)cc1 ?
IMPase Li cell: -8.1%; NPSR antag: 0.1%; ERK EGF inh: 5.0%; KinaseGlo FLuc: -0.6%

What do the screens show for `COc1ccc(Oc2nc(SC)nc3ccccc23)cc1`?
IMPase Li cell: 10µM*; NPSR antag: -16.4%[46.1 µM]; KinaseGlo FLuc: 4.6%

What do the screens show for `CCCCCCN1C=C/C(=C\C=C(C#N)C#N)c2ccccc21`?
IMPase Li cell: 20.3%; NPSR antag: -51.1%; ERK EGF inh: 14.1µM*; KinaseGlo FLuc: inconclusive

What do the screens show for `O=C(COc1ccc(/C=N/NC(=O)c2cc3ccccc3o2)cc1Br)Nc1ccccc1`?
IMPase Li cell: -27.8%[38.3 µM]; NPSR antag: 10µM*; KinaseGlo FLuc: -2.4%

Results for CCOC(=O)CCCN ?
IMPase Li cell: -13.6%; KinaseGlo FLuc: -2.3%[7.66 µM]

Results for O=C1C(Cl)=C(Nc2ccc3cn[nH]c3c2)C(=O)c2ccccc21 ?
NPSR antag: 6.31µM*; ERK EGF inh: 15.8µM*

Results for CC1(C)CC(=O)C=C(NC2=CC3OC(c4ccccc4)OCC3OC2=O)C1 (centres undefined) ?
IMPase Li cell: 14.8%; NPSR antag: 2.51µM*; ERK EGF inh: -6.7%; KinaseGlo FLuc: 1.4%

Results for NC(=O)C1CCN(C2=C(Cl)C(=O)c3ccccc3C2=O)CC1 ?
IMPase Li cell: 90.0%[38.3 µM]; NPSR antag: 10µM*; KinaseGlo FLuc: inconclusive

What do the screens show for `COc1ccc(C(=O)Nc2sc3c(c2C#N)CCN(C(C)=O)C3)cc1`?
IMPase Li cell: 10.0%; NPSR antag: 0.8%; ERK EGF inh: 5.7%; KinaseGlo FLuc: 0.1%

How did Cc1cccc(N=Cc2[nH]c3ccc(Br)c(Cl)c3c2O)c1 do in these assays?
IMPase Li cell: -1.2%; NPSR antag: 5.4%; ERK EGF inh: 7.4%; KinaseGlo FLuc: -3.9%

What do the screens show for `Cc1ccc(-c2nc(N/N=C/c3ccncc3)c3ccccc3n2)cc1`?
IMPase Li cell: 4.8%[38.3 µM]; NPSR antag: inconclusive; KinaseGlo FLuc: 2.24µM*

What do the screens show for `COc1nc(-c2ccccc2)ccc1-c1noc(-c2ccccc2F)n1`?
IMPase Li cell: -22.3%[38.3 µM]; NPSR antag: 9.0%[46.1 µM]; KinaseGlo FLuc: -2.5%

Results for CN(C)c1ncc2nc(-c3ccccc3)c(=O)n(CCc3ccccc3)c2n1 ?
IMPase Li cell: -10.6%

Results for COC(=O)c1cc(Br)c(=O)n(-c2cc(C)on2)c1 ?
IMPase Li cell: 10µM*; NPSR antag: 14.6%[46.1 µM]; KinaseGlo FLuc: 0.2%

Results for O=c1c2oc3ccccc3c2[nH]c(=S)n1-c1ccc(F)cc1 ?
IMPase Li cell: 11.2µM*; NPSR antag: 10µM*; ERK EGF inh: 6.3%; KinaseGlo FLuc: 1.0%

How did CN1C(=CC=C2C=C(I)C(=O)C(I)=C2)C(C)(C)c2ccccc21 do in these assays?
NPSR antag: inconclusive; ERK EGF inh: 12.6µM*

How did COc1ccc2nc(NC(=O)c3ccoc3C)sc2c1 do in these assays?
IMPase Li cell: 19.4%[38.3 µM]; NPSR antag: -12.4%[46.1 µM]; KinaseGlo FLuc: 3.16µM*

How did COc1cc(SC#N)ccc1N=Cc1c(C)[nH]n(-c2ccc(Cl)cc2)c1=O do in these assays?
IMPase Li cell: 14.4%[38.3 µM]; NPSR antag: inconclusive; KinaseGlo FLuc: -18.5%

How did C=CC[n+]1c(/C=C2\C=Cc3cc(C)ccc3N2CC)ccc2ccccc21 do in these assays?
IMPase Li cell: 32.7%; NPSR antag: -54.1%; ERK EGF inh: 22.4µM*; KinaseGlo FLuc: -23.0%

How did CC(C)=CCc1c(O)cc(O)c2c1O[C@H](c1ccccc1)CC2=O do in these assays?
IMPase Li cell: 1.6%; ERK EGF inh: -1.6%; KinaseGlo FLuc: -0.7%

What do the screens show for `N#C/C(=C/c1ccc(N2CCCCCC2)o1)c1ccc(Cl)cc1`?
IMPase Li cell: 19.9%[38.3 µM]; NPSR antag: 10µM*; KinaseGlo FLuc: -2.9%

Results for CCOc1ccc2nc(-c3cc(NC(C)=O)ccc3O)sc2c1 ?
IMPase Li cell: 10µM*; NPSR antag: -11.4%; ERK EGF inh: -12.4%; KinaseGlo FLuc: -0.5%

What do the screens show for `CN(C)c1ccc(NC2=C(Cl)C(=O)c3ccccc3C2=O)cc1`?
IMPase Li cell: 60.2%; NPSR antag: inconclusive; ERK EGF inh: 14.1µM*; KinaseGlo FLuc: -14.2%

What do the screens show for `O=C(O)c1cccc(OCCO)c1`?
IMPase Li cell: 0.8%; KinaseGlo FLuc: -4.6%[7.66 µM]

How did CN1CCN(C(=O)c2ccc3c(=O)n(-c4ccc(F)cc4)c(=S)[nH]c3c2)CC1 do in these assays?
IMPase Li cell: inconclusive; NPSR antag: -11.0%; ERK EGF inh: 0.6%; KinaseGlo FLuc: 2.4%

What do the screens show for `O=C(Nc1nnc(CCS(=O)(=O)c2ccc3ccccc3c2)s1)c1cccs1`?
IMPase Li cell: 11.2µM*; NPSR antag: inconclusive; ERK EGF inh: 3.2%; KinaseGlo FLuc: -0.2%

How did COc1ccc(N2CC(=O)N(c3ccccc3)C2=S)cc1 do in these assays?
IMPase Li cell: 0.6%; NPSR antag: 17.7%; ERK EGF inh: 5.1%; KinaseGlo FLuc: -1.3%

Results for O=C1C=CC2=C3c4cc(O)c(O)cc4C[C@@]3(O)COC2=C1 ?
IMPase Li cell: 15.2%; ERK EGF inh: 0.7%; KinaseGlo FLuc: -1.6%

Results for COc1cc(SC#N)ccc1N=Cc1c(C)[nH]n(-c2ccc(C)c(C)c2)c1=O ?
IMPase Li cell: 1.7%; NPSR antag: 5.01µM*; ERK EGF inh: 7.2%; KinaseGlo FLuc: inconclusive

Bioassay records deposited in PubChem BioAssay by National Center for Advancing Translational Sciences (NCATS).
